Source: PubChem
Hits are enriched below; roughly 22% of the tested compounds scored in any of these assays.
CYP2C9 act = activators of human CYP2C9; P11712; recombinant CYP2C9, luciferin-H conversion, luminescence; stronger effect = higher value; factor 1 = untreated enzyme, 0 = blocked; activation factor at 5 µM; actives 1.4% (n = 96,000); AID 1024;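 active = activation factor of 2 or more for CYP2C9 at a 5 µM dose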;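 also: 0 = sulfaphenazole-blocked wells and 1 = vehicle-only wells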
CYP2C19 inh = inhibitors of human CYP2C19. P33261. CYP2C19 Supersomes, luciferin-H EGE luminescence, 30 min. inhibition, % at 5 µM. actives 21% (n = 96,000);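 active = CYP2C19 inhibition above a set limit at 5 µM in the primary screen, cut at about 50% in these data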;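 also: plate controls were negative control wells for no effect and 2.5 mM tranylcypromine positive control for full effect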
CYP2C19 activ = cytochrome P450 2C19 (human) activation | P33261 | recombinant CYP2C19, luciferin-H EGE luminescence; stronger effect = higher value; 0 = fully inhibited enzyme, 1 = untreated enzyme | activation factor at 5 µM | 96,000 tested, under 10 active;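 active = activation factor of at least 2 at 5 µM in the primary screen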;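 also: 0 = wells with 2.5 mM tranylcypromine and 1 = vehicle-only wells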
CYP2C9 inhib = inhibitors of human CYP2C9; AID 777; P11712; CYP2C9 Supersomes, luciferin-H conversion, luminescence; actives 20% (n = 96,000); inhibition, % at 5 µM;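 active = blocking of liver enzyme CYP2C9 beyond about 50% at 5 µM, limit read from the data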
Measles CPE = protection of cells from measles virus; AID 841; actives 1.5% (n = 140,000); protection (pct of control), % at 4 µM; Measles virus-infected cells, CPE protection, absorbance; in the data active = protection mostly above about 24%, no sharp cut-off; inactive = mostly below about 26%
An asterisk follows results filed as active; · = no result shown.

SMILES	CYP2C9 act	CYP2C19 inh	CYP2C19 activ	CYP2C9 inhib	Measles CPE
Cc1ccc2[nH]cc(C(=O)CN3CCN(c4ccccc4F)CC3)c2c1	0.8	21	0.8	18	4
CCOP(=O)(OCC)C(Nc1ccccn1)c1ccc(F)cc1 (configuration not stated)	·	·	·	·	11
COc1ccc(/C=C/C(=O)NCc2cn(C)nc2C)cc1COc1ccc(Cl)cc1Br	0.7	4	1	29	·
Cc1ccc(CSc2ncnc3c2cnn3Cc2ccccc2)cc1C	0.8	-20	1.2	23	18
COc1cc(Nc2cc(C)nc3nc(C)nn23)cc(OC)c1OC	0.9	-13	1.1	6	1
CCn1c2ccccc2c2nnc(SCC(=O)NCc3cccs3)nc21	0.6	96*	0	36	7
S=C(Nc1ccccc1)Nc1cc(Cl)ccc1Oc1ccccc1	0.1	96*	0	95*	33*
CC(=O)[C@@]1(O)CC[C@H]2[C@@H]3C[C@H](C)C4=CC(=O)CC[C@]4(C)[C@H]3CC[C@@]21C	·	·	·	·	9
COc1cc2c(cc1OC)CN(C(=O)C(C)(C)C)CC2	1	40	0.6	2	3
Cc1ccc(C(=O)C(C)OC(=O)c2cc3cc([N+](=O)[O-])ccc3oc2=O)cc1 (configuration not stated)	0.1	16	0.8	88*	19
Cc1cc(C)n(-c2nc(SCC(=O)Nc3nccs3)c3c4c(sc3n2)COC(C)(C)C4)n1	0.2	38	0.6	77*	10
Cc1ccc(-c2cc(C(=O)N/N=C/c3ccco3)n[nH]2)s1	·	·	·	·	5
CN(C)CCNC(=O)c1cc2cc(Br)ccc2oc1=O	0.6	18	0.8	44	5
COC(=O)c1ccccc1NC(=O)CSc1nccn1C	0.9	85*	0.1	7	7
Cc1cc(C)cc(NC(=O)CN2CCN(c3ncccn3)CC2)c1	0.8	26	0.7	24	23
Cc1ccc(C(=O)ONc2ccc(N=NC(=O)c3ccccc3O)cc2)cc1	0.1	100*	0	92*	6
CCc1nn(C(C)C(=O)Nc2cccc(C)c2C)c(=O)c2cc3occc3n12 (configuration not stated)	0.3	71*	0.3	66*	21
CC(=O)C1=C(C)NC(SCC(=O)c2ccc(Cl)c(Cl)c2)=C(C#N)C1c1ccco1 (configuration not stated)	0.1	77*	0.2	93*	·
COc1ccc(S(=O)(=O)N(CC(=O)NCc2ccco2)C2CCCCC2)cc1OC	0.6	86*	0.1	40	0
COc1ccc(-c2cc(-c3cc(OC)ccc3O)[nH]n2)cc1	0.6	13	0.9	38	18
O=C1CN(c2nc3ccccc3n3cnnc23)CC(=O)N1CCc1ccccc1	0.4	44	0.6	62*	15
C=CCN(CC=C)C(=O)c1ccncc1	0.8	21	0.8	24	10
COc1ccc(-c2nnc(SCC(=O)c3ccc(C)o3)o2)cc1	·	·	·	·	12
CCOC(=O)/C(=N\Nc1cccc(C(F)(F)F)c1)N(CCOC)CCOC	0.1	99*	0	89*	11
CCn1c(C)nc2cc(C(=O)N=Nc3c(O)[nH]c4ccccc34)ccc21	·	·	·	·	27
SMILES	CYP2C9 act	CYP2C19 inh	CYP2C19 activ	CYP2C9 inhib	Measles CPE
CC(=O)Nc1cc(C(=O)N2CCCC2)ccc1Sc1ccc(Cl)cc1	0.9	29	0.7	9	4
O=C(COC(=O)CC12CC3CC(CC(C3)C1)C2)Nc1ncc(Cl)cc1Cl	0.3	89*	0.1	66*	16
O=c1[nH]c2ccccc2n1Cc1ccc(Cl)cc1	0.8	73*	0.3	24	12
CCOc1ccc(OCC)c(NC(=O)c2[nH]c(C)c(C(C)=O)c2C)c1	0.7	38	0.6	30	15
CCCCN1C(=O)C(O)=C(C(C)=O)C1c1ccc(OC)cc1OC (configuration not stated)	0.9	-17	1.2	13	2
O=C(NCc1ccco1)c1cccc(N2CCCC2=O)c1	0.6	22	0.8	38	24
Cc1ccc(C)c(N(C(=O)CCC(=O)Nc2cc(C)on2)C(C(=O)NC2CCCC2)c2ccco2)c1 (configuration not stated)	0.8	54*	0.5	20	8
CN(C(=O)COC(=O)c1ccccc1Nc1ccccc1)C1CCS(=O)(=O)C1 (configuration not stated)	0.9	19	0.8	10	8
COc1ccc(CNC(=O)C(c2cccs2)N(Cc2ccco2)C(=O)Cc2cccs2)cc1 (configuration not stated)	·	·	·	·	25
FC(F)(F)c1cccc(N2CCN(Cc3ccoc3)CC2)c1	0.5	67*	0.3	54*	3
CCCNC(=O)CN(CCc1ccccc1)S(C)(=O)=O	1.1	76*	0.2	-9	4
O=C1/C(=C/c2cccnc2)Oc2cc(OS(=O)(=O)c3ccc(Cl)cc3)ccc21	0.5	26	0.7	50*	15
